Measured values reported in publication PMC5540273 (PLoS ONE, 2017).

Assays:
Conditions in all cases: concentration: 1 μM, replicates: in singlicate; n = 1
CAMK2G = tested on: CAMK2G
CAMK4 = tested on: CAMK4
CAMKK1 = tested on: CAMKK1
CAMKK2 = tested on: CAMKK2
CASK = tested on: CASK
CDC2L1 = tested on: T1, CDC2L1
T1 construct: gene CDK11B

CDC2L2 = tested on: CDC2L2
CDC2L5 = tested on: T2, CDC2L5
T2 construct: gene CDK13

CDK11 = tested on: T3, CDK11
T3 construct: gene CDK19

CDK2 = tested on: CDK2
CDK3 = tested on: CDK3
CDK4-cyclinD1 = tested on: CDK4-cyclinD1
CDK4-cyclinD3 = tested on: CDK4-cyclinD3
CDK4 = tested on: CDK4
CDK5 = tested on: CDK5
CDK7 = tested on: CDK7
CDK8 = tested on: CDK8
CDK9 = tested on: CDK9
CDKL1 = tested on: CDKL1
CDKL2 = tested on: CDKL2
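Also: KINOMEscan kinase panel screen.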

SMILES | %Inh (CAMK2G) [%] | %Inh (CAMK4) [%] | %Inh (CAMKK1) [%] | %Inh (CAMKK2) [%] | %Inh (CASK) [%] | %Inh (CDC2L1) [%] | %Inh (CDC2L2) [%] | %Inh (CDC2L5) [%] | %Inh (CDK11) [%] | %Inh (CDK2) [%] | %Inh (CDK3) [%] | %Inh (CDK4-cyclinD1) [%] | %Inh (CDK4-cyclinD3) [%] | %Inh (CDK4) [%] | %Inh (CDK5) [%] | %Inh (CDK7) [%] | %Inh (CDK8) [%] | %Inh (CDK9) [%] | %Inh (CDKL1) [%] | %Inh (CDKL2) [%]
COc1cc2nccc(Nc3ccc(OCc4ccc(NC(C)=O)cc4)cc3)c2cc1OC.Cl [GW440135] | 9 | 0 | 11 | 1 | 0 | 0 | 0 | 0 | 34 | 0 | 4 | 37 | 0 | 34 | 0 | 0 | 36 | 0 | 1 | 0
CN1C(=O)C(Nc2ccccc2)=C(c2ccccc2)C1=O [SB-300079] | 0 | 0 | 0 | 0 | 0 | 0 | 0 | 0 | 0 | 0 | 12 | 9 | 0 | 11 | 5 | 6 | 13 | 1 | 4 | 13
COc1cc(Nc2ccnc3ccc(C(F)(F)F)cc23)cc(OC)c1OC [GW577382] | 12 | 10 | 15 | 0 | 25 | 0 | 17 | 0 | 19 | 4 | 16 | 39 | 0 | 10 | 0 | 1 | 47 | 0 | 6 | 21
O=C(Nc1ccc2c(c1)OCO2)NC1CCN(c2ccnc(NCc3ccc(F)cc3)n2)CC1 [GSK1379859] | 22 | 0 | 0 | 25 | 0 | 0 | 6 | 0 | 53 | 0 | 0 | 0 | 0 | 13 | 0 | 0 | 0 | 0 | 9 | 13
COc1ccc(CNC(=O)NC2CCN(c3ccnc(Nc4ccc(F)cc4)n3)C2)cc1 (stereo not shown) [GSK1379706] | 38 | 0 | 17 | 26 | 19 | 2 | 0 | 0 | 22 | 3 | 20 | 52 | 0 | 49 | 0 | 4 | 60 | 5 | 10 | 31
Nc1nccc2scc(-c3ccc4c(c3)CCN4C(=O)Cc3ccccc3)c12 [GSK2576924] | 0 | 3 | 0 | 7 | 15 | 8 | 16 | 0 | 57 | 0 | 9 | 0 | 0 | 13 | 0 | 7 | 70 | 0 | 7 | 17
CCCNC(=O)Nc1ccc(Oc2ncnc3ccn(C)c23)cc1 | 15 | 0 | 5 | 9 | 13 | 0 | 0 | 6 | 3 | 7 | 0 | 0 | 0 | 20 | 19 | 0 | 0 | 0 | 0 | 4
Nc1n[nH]c2ncc(-c3ccccc3)cc12 [SB-517081] | 11 | 0 | 0 | 0 | 24 | 0 | 5 | 0 | 0 | 0 | 26 | 0 | 5 | 23 | 0 | 0 | 0 | 0 | 8 | 34
Nc1nc(N)c2nc(-c3ccccc3)[nH]c2n1 [SKF-12778] | 4 | 0 | 6 | 0 | 0 | 0 | 0 | 5 | 0 | 0 | 1 | 20 | 0 | 0 | 5 | 7 | 23 | 0 | 0 | 2
Cc1cccc(-c2cc(-c3c[nH]nc3-c3ccccn3)ccn2)c1 [GW679395] | 21 | 0 | 9 | 7 | 24 | 0 | 0 | 0 | 9 | 0 | 9 | 0 | 0 | 0 | 0 | 0 | 4 | 0 | 0 | 14
Cl.c1ccc(Cn2cnc3cc(Nc4ncnc5ccccc45)ccc32)cc1 [GW272142] | 32 | 0 | 9 | 31 | 26 | 0 | 13 | 0 | 8 | 0 | 0 | 0 | 1 | 28 | 0 | 0 | 21 | 0 | 6 | 9
